Records with an inconclusive call do not appear. Active and inactive are the calls of the source.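 Rule for the calls, unless noted: active = binding below the plate cutoff, the plate median minus 3 SD, with a reading above zero; inconclusive = below the plate cutoff but reading exactly zero; inactive = the rest.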
Columns and labels:
[1] = yeast TOR pathway RPL19A-GFP modulators, primary screen, cell-based, S. cerevisiae, multiplex flow cytometry (AID 1862; in the data active = percent of DMSO control GFP below about 86%;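 note: lower values mimic rapamycin by blocking the RPL19A rise seen in DMSO cells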); conditions: S. cerevisiae RPL19A-GFP strain, flow cytometry fluorescence, 3 h; at 10 µM; stronger effect = lower value
[2] = modulators of MEP2-GFP levels in yeast, primary screen, S. cerevisiae, multiplex flow cytometry (AID 1867;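 active = GFP response, as percent of the DMSO control, above the screen-wide mean plus 3 SD, about 139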;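 note: median GFP channel fluorescence of barcode-gated MEP2-GFP cells measured by flow cytometry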); conditions: S. cerevisiae MEP2-GFP strain, 3 h, at 10 µM, stronger effect = higher value, 100% means same as DMSO wells
[3] = modulators of CIT2-GFP expression in yeast, primary screen, S. cerevisiae, GFP fusion, multiplex flow cytometry (AID 1870;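 active = percent response above a set limit, the screen-wide mean plus 3 SD, cut at about 130% in these data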;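 note: barcoded CIT2-GFP strain pooled with four other GFP strains with rapamycin as positive control; median GFP fluorescence per well over plate mean of DMSO wells so 100% = DMSO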); conditions: 3 h, at 10 µM, stronger effect = higher value
[4] = modulators of LAP4-GFP expression in yeast, primary screen, S. cerevisiae, multiplex flow cytometry (AID 1873;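 active = GFP signal, as percent of the solvent control, above the screen mean plus 3 SD, about 149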); conditions: 3 h, at 10 µM, stronger effect = higher value
[5] = modulators of AGP1-GFP expression in yeast TOR pathway, primary screen, cell-based, multiplex flow cytometry, S. cerevisiae (AID 1887;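 active = GFP signal above the screen-wide mean plus 3 SD, that is over about 124.5% of the solvent control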;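 note: AGP1-GFP fusion strain of S. cerevisiae within a five-strain barcoded multiplex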); conditions: 3 h, at 10 µM, stronger effect = higher value
[6] = inhibitors of CD8+ T cell-vesicle binding, pilot screen, LFA-1/ICAM-1 modulator project, MLPCN validation set, flow cytometry (AID 2523;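 active = response below a set limit, under 55% cells CD8-positive and vesicle-bound, and CD8 cells' 90th-percentile brightness under 279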;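 for vesicle binding response: mean PE anti-B7-1 fluorescence of CD8+ cells relative to row control; 100% = QL9-loaded vesicles with DMSO vehicle in the same plate row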); conditions: 2C mouse CD8+ T cells, at 7 µM, stronger effect = lower value; double positive events: measured here: CD8+/vesicle+ event percentage
[7] = target: Integrin beta-1 (Homo sapiens) + Integrin alpha-4 (Homo sapiens) (UniProt P13612+P05556); assay: inhibition of HUTS-21 binding to VLA-4, pilot screen, VLA-4 allosteric modulator project, U937 cells, HUTS-21 mAb, flow cytometry, validation set (AID 2674;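 active = inhibition above 50%, about 3 SD of the validation set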;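 note: antibody binding induced by the VLA-4 ligand LDV present at three times its Kd; 0% = LDV ligand with antibody and no compound and 100% = antibody without LDV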); conditions: HUTS-21 LIBS mAb binding, at 6.7 µM, stronger effect = higher value, binding induced by LDV ligand
[8] = superoxide lowering in aged yeast cells, pilot screen, validation compound set (AID 2706;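 active = superoxide response below 65% of plate, a cut near 3 SD across the whole screen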;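 note: yeast exposed to compound for one week at 30 degrees C before staining; 100% = mean of all compound wells on the same plate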); conditions: S. cerevisiae aging, superoxide DHE fluorescence; at 10 µM; stronger effect = lower value
[9] = target: Beta-adrenergic receptor kinase 1 (Homo sapiens) (UniProt P25098); assay: GRK2 binders displacing RNA aptamer, biochemical, validation, human GRK2, bead flow cytometry (AID 488806;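 active = aptamer binding inhibition above 30%, about 3 SD of noise from non-fluorescent compounds; inactive = inhibition at or below 30%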); conditions: bead-bound GRK2, FAM-aptamer displacement, at 10 µM, stronger effect = higher value
[10] = target: Beta-2 adrenergic receptor (Homo sapiens) (UniProt P07550); assay: beta2AR agonists driving receptor internalization, pilot screen, cell-based, FAP fluorogen, flow cytometry, validation set (AID 504459;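 active = percent response above 42, roughly 3 SD of non-fluorescent test compounds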;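 note: agonist-driven loss of surface beta2AR via internalization measured by FAP dye flow cytometry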); conditions: Am2.2-beta2AR cells, FAP surface receptor flow cytometry; at 10 µM; stronger effect = higher value
[11] = target: AP-2 complex subunit beta (Homo sapiens) (UniProt P63010); assay: inhibitors of arrestin peptide binding to AP2, pilot screen, biochemical, validation set, GST-AP2 beads, flow cytometry (AID 504541;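 active = inhibition above 54%, about 3 SD of non-fluorescent compounds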;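 note: AP2 carries R879A mutation and is captured from E. coli lysate; bead-bound FITC arrestin peptide fluorescence measuring arrestin peptide binding to AP2; 0% = DMSO wells and 100% = excess unlabeled arrestin peptide control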); conditions: FITC arrestin peptide, at 10 µM, stronger effect = higher value, AP2 beta2 appendage fragment, R879A mutant
[12] = yeast V-ATPase proton transport modulators, S. cerevisiae, pHLuorin, HTS validation (AID 504600; in the data active = response above about 15%;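 note: plate controls were DMSO for no effect and reference compound for full effect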); conditions: S. cerevisiae pHLuorin cytosolic pH, at 10 µM, stronger effect = higher value
[13] = test system: anti-desmoglein-3 scFv antibody binding to human DSG3; assay: inhibitors of anti-DSG3 scFv binding to DSG3, pilot screen, biochemical, validation compound set, bead-based, flow cytometry (AID 588368); conditions: Protein G beads, DSG3-Fc, scFv-GFP binding, at 10 µM, stronger effect = lower value;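 note: signal is the median channel fluorescence of bead-bound GFP antibody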
[14] = inhibitors of fungal efflux pumps CDR1, CDR2, MDR1, pilot screen, validation compound set, multiplex, phenotypic (AID 588506;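 active = efflux inhibition above 0.42, the validation set average plus 4 SD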;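 note: Nile Red retained in cells so higher fluorescence means more efflux inhibition; 0 = negative control wells and 1 = enniatin B 25 µM full block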); conditions: S. cerevisiae pump-expressing triplex, Nile Red efflux flow cytometry; at 10 µM; stronger effect = higher value; the pumps come from Candida albicans
[15] = target: ATP-binding cassette sub-family B member 6 (Homo sapiens) (UniProt Q9NP58); assay: ABCB6 transporter inhibitors, pilot screen, K562-ABCB6 cells, flow cytometry, validation set (AID 588550;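 active = inhibition above the screen-wide mean plus 3 SD, about 51%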;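 note: 0% = DMSO wells and 100% = benzethonium chloride 70 µM positive control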); conditions: K562-ABCB6 porphyrin accumulation, 1 h, at 10 µM, stronger effect = higher value
[16] = promoters of myeloid differentiation in arrested cells, primary screen, cell-based, GFP/MAC1 double positive, flow cytometry, validation set (AID 588685;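 active = differentiation response of at least 50%, scaled between solvent and reference control, from cells with both markers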;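 note: compound exposure lasts four days before antibody staining and flow analysis; 0% = DMSO wells and 100% = 5 µM fulvestrant positive control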); conditions: ER-HoxA9 marrow cells, stronger effect = higher value, normalized: vehicle 0, fulvestrant 100

Beta-2 adrenergic receptor (Homo sapiens), sequence (P07550 whole entry, looked up): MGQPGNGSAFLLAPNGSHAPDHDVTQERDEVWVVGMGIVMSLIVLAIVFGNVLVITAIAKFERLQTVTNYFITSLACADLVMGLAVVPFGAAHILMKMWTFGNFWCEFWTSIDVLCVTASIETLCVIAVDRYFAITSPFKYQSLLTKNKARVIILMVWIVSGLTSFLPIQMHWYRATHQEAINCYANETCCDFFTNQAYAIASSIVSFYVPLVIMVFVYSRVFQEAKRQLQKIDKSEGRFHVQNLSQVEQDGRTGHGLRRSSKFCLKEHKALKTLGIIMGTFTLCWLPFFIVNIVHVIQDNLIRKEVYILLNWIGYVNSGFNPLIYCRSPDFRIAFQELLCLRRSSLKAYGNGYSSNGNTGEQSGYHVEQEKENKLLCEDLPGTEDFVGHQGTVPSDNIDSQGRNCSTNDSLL
Integrin beta-1 (Homo sapiens) + Integrin alpha-4 (Homo sapiens), sequence (P05556 whole entry, looked up): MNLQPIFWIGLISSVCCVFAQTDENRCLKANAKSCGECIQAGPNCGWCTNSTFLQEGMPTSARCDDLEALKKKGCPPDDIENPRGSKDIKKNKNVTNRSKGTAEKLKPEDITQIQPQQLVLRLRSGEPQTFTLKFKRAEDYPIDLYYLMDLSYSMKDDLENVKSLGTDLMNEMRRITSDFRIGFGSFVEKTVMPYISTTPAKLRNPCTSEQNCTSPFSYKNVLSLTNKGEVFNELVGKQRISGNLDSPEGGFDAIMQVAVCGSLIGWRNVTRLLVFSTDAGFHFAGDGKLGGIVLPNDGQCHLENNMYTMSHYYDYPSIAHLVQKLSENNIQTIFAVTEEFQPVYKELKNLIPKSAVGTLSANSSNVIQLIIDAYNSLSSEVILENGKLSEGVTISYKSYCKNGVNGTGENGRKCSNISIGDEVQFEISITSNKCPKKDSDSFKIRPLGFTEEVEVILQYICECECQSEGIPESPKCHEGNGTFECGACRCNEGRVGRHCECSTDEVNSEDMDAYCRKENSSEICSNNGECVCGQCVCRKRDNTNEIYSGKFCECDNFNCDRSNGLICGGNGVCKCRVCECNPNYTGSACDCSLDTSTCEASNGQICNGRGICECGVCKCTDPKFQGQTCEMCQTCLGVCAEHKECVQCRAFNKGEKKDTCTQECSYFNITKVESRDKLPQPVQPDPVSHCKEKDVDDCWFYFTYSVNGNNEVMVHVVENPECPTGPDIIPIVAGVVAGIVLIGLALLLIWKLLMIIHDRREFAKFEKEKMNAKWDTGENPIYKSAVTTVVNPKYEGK
Integrin beta-1 (Homo sapiens) + Integrin alpha-4 (Homo sapiens), sequence (P13612 whole entry, looked up): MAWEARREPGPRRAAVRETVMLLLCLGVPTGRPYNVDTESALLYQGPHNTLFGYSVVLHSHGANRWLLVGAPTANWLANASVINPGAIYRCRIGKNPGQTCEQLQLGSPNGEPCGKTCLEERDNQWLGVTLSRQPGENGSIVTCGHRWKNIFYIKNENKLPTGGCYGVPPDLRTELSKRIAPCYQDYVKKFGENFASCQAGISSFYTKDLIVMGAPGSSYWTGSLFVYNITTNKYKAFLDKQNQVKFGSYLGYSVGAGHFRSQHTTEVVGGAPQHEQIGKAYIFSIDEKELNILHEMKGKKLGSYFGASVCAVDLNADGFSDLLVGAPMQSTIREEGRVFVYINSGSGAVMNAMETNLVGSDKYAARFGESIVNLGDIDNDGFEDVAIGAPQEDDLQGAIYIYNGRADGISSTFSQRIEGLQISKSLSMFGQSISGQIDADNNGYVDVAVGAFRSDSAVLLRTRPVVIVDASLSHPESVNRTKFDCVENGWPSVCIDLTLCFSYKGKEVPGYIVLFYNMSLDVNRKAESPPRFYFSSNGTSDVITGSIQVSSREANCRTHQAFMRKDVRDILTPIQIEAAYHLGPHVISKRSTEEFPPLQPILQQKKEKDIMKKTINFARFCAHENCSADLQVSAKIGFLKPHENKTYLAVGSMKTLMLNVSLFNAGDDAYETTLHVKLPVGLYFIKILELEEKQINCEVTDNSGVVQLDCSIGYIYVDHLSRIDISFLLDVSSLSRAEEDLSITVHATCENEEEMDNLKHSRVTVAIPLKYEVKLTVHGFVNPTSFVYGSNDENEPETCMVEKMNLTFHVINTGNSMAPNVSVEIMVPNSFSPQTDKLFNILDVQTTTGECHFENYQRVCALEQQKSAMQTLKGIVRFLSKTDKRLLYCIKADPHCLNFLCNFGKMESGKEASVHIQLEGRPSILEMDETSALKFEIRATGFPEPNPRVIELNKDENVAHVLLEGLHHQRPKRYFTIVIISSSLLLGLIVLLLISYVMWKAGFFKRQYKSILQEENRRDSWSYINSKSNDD
Beta-adrenergic receptor kinase 1 (Homo sapiens), sequence (P25098 whole entry, looked up): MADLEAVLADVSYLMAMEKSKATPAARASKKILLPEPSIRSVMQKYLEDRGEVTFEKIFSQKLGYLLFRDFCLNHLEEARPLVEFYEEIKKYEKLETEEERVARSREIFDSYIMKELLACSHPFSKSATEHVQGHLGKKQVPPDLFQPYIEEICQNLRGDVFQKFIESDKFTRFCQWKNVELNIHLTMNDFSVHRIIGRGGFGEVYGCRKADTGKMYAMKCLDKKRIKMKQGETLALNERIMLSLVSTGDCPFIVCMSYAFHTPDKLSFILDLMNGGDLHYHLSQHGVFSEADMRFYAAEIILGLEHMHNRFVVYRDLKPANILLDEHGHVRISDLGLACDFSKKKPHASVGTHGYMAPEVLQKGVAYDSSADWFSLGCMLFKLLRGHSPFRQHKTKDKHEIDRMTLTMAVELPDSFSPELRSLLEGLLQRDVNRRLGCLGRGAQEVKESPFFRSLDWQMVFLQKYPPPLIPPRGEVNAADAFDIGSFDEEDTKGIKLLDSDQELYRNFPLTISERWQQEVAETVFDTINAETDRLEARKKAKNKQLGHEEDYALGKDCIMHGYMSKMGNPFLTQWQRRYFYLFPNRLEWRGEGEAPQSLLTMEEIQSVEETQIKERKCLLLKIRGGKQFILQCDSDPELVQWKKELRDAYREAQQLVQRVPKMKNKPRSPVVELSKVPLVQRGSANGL
AP-2 complex subunit beta (Homo sapiens), sequence (P63010 whole entry, looked up, the tested form may be a part, one chain of several): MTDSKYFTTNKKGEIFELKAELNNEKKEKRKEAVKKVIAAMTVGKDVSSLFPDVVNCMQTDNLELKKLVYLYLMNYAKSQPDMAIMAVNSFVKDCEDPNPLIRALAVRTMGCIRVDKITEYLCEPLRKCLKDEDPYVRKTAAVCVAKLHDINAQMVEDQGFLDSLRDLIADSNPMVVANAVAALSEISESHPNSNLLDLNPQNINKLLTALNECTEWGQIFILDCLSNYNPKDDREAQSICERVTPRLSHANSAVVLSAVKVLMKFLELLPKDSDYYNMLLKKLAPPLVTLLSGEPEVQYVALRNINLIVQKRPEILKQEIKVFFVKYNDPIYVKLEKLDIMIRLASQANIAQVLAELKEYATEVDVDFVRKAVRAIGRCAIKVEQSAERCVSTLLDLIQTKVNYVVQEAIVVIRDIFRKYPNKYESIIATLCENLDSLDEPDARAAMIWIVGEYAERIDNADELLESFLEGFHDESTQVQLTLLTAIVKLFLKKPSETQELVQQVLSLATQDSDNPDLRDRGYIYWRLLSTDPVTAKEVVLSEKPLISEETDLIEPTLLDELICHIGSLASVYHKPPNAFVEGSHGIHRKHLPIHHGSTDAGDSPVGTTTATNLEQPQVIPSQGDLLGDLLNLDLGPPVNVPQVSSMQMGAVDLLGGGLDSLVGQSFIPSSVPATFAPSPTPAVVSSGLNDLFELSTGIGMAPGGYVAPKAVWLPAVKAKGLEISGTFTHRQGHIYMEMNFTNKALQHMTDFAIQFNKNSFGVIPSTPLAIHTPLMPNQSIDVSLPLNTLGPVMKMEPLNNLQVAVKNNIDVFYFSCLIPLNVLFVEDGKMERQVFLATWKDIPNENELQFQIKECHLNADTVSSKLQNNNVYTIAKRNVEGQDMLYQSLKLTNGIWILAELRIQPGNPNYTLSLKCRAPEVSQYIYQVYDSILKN
ATP-binding cassette sub-family B member 6 (Homo sapiens), sequence (Q9NP58 whole entry, looked up): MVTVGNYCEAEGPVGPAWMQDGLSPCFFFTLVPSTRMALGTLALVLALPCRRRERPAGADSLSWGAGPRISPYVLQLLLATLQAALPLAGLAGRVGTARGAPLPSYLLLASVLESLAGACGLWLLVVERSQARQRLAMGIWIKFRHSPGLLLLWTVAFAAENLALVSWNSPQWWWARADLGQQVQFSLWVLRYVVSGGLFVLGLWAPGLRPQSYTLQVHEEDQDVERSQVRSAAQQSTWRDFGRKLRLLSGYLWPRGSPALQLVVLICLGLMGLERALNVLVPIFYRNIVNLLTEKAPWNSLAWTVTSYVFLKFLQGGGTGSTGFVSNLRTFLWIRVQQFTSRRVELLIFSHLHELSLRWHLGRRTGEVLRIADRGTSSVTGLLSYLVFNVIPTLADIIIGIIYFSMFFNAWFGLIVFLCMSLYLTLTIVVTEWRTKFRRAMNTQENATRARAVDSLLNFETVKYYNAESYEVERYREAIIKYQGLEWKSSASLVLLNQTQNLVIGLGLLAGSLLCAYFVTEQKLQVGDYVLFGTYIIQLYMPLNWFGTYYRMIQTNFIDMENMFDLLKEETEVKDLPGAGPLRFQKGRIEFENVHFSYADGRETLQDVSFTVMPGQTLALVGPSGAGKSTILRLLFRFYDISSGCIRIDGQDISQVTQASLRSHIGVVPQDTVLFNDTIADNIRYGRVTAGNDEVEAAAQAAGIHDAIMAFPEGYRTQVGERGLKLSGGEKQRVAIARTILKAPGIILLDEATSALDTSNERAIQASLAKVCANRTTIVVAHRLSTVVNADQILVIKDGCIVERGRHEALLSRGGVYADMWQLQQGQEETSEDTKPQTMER

Row | Compound | percent of DMSO control GFP [1] | GFP response vs DMSO [2] | percent response of DMSO control [3] | GFP response vs DMSO [4] | GFP response, % of DMSO [5] | double positive events [6] [%] | vesicle binding response [6] | inhibition [7] | superoxide response (% of plate) [8] | aptamer binding inhibition [9] | response [10] | inhibition [11] | response [12] | binding (% of control) [13] | efflux inhibition (fraction of control) [14] | inhibition [15] | differentiation response [16]
1 | CCOC(=O)C1=C(C)NC(C)=C(C(=O)OC)C1c1cccc([N+](=O)[O-])c1 (stereo unspecified) | 91.3% (inactive) | 124% (inactive) | 95.2% (inactive) | 85.3% (inactive) | 91.5% (inactive) | 63.3 | 200% (inactive) | 8.4% (inactive) | 104% (inactive) | 2% (inactive) | -11.6% (inactive) | 41.2% (inactive) | -3.09% (inactive) | 95.6% (inactive) | 0.12 (inactive) | 18% (inactive) | -1.64% (inactive)
2 | CN(C)C(=O)CCCCCCCCC(=O)N(C)C | 90.6% (inactive) | 146% (active) | 107% (inactive) | 79.2% (inactive) | 93.3% (inactive) | 64.1 | 194% (inactive) | 7.43% (inactive) | 81.8% (inactive) | 5% (inactive) | 3.92% (inactive) | 12.9% (inactive) | -5.22% (inactive) | 101% (inactive) | 0.16 (inactive) | 6% (inactive) | 1.64% (inactive)
3 | Cn1c(SCC(=O)c2ccccc2)nnc1-c1ccncc1 | 99% (inactive) | 103% (inactive) | 99.6% (inactive) | 112% (inactive) | 107% (inactive) | 61.9 | 157% (inactive) | 0.59% (inactive) | 105% (inactive) | 6% (inactive) | -27.9% (inactive) | 4.51% (inactive) | -4.48% (inactive) | 99.2% (inactive) | -0.04 (inactive) | 2% (inactive) | 0.92% (inactive)
4 | O=C(c1cc2cc(Br)ccc2o1)N1CCCC1 | 101% (inactive) | 106% (inactive) | 97.6% (inactive) | 139% (inactive) | 99.4% (inactive) | 56.9 | 146% (inactive) | -5.11% (inactive) | 93.6% (inactive) | 0% (inactive) | -10.4% (inactive) | -6.7% (inactive) | 0.97% (inactive) | 103% (inactive) | -0.07 (inactive) | 9% (inactive) | -3.11% (inactive)
5 | O=C(NCCO)c1ccc2[nH]c3ccccc3c2c1 | 98.4% (inactive) | 104% (inactive) | 102% (inactive) | 101% (inactive) | 101% (inactive) | 58.7 | 246% (inactive) | -0.45% (inactive) | 96.6% (inactive) | 2% (inactive) | -3.67% (inactive) | -8.91% (inactive) | 3.8% (inactive) | 98.7% (inactive) | 0.11 (inactive) | -1% (inactive) | 5.13% (inactive)
6 | CCc1cc2c(C)cc(=O)oc2cc1OC(=O)C1CCCN1C(=O)OC(C)(C)C (stereo unspecified) | 103% (inactive) | 95.2% (inactive) | 110% (inactive) | 82% (inactive) | 96.3% (inactive) | 57.4 | 247% (inactive) | 0.94% (inactive) | 92.9% (inactive) | 2% (inactive) | 19.6% (inactive) | -11.6% (inactive) | 1.36% (inactive) | 103% (inactive) | -0.03 (inactive) | 6% (inactive) | -20% (inactive)
7 | COc1ccc(-c2csc(-c3cccnc3)n2)cc1C | 98.2% (inactive) | 111% (inactive) | 91% (inactive) | 95.7% (inactive) | 84.4% (inactive) | 59.8 | 170% (inactive) | 0.94% (inactive) | 102% (inactive) | 4% (inactive) | 3.47% (inactive) | 7.91% (inactive) | -1.19% (inactive) | 102% (inactive) | 0.12 (inactive) | 3% (inactive) | 4% (inactive)
8 | COc1ccc(C2OC[C@H]3O[C@H](O)[C@H](NC(C)=O)[C@@H](O)[C@@H]3O2)cc1 (stereo partly specified) | 99.8% (inactive) | 106% (inactive) | 97.6% (inactive) | 95.9% (inactive) | 97.5% (inactive) | 76.5 | 135% (inactive) | 6.95% (inactive) | 98.6% (inactive) | 0% (inactive) | 8.93% (inactive) | 6.9% (inactive) | 4.88% (inactive) | 95.3% (inactive) | -0.04 (inactive) | 12% (inactive) | -4.57% (inactive)

From PubChem BioAssay
